Test results as given in ChEMBL document CHEMBL4513216, “Probing the Open Global Health Chemical Diversity Library for Multistage-Active Starting Points for Next-Generation Antimalarials” (ACS Infect Dis, 2020).
The whole screen tested about 69,000 compounds, of which about 8,600 (12%) showed an effect of 50% or more. This excerpt belongs to a sample that is enriched for strong results.

These compounds were tested on Plasmodium berghei (assay: Screen against P. berghei liver stage (PbLuc), transformed with Luciferase, at 10uM). Conditions: tested at 10 uM.
Assay type: functional, HepG2

Row | SMILES | INHIBITION [%]
1 | CN(CCc1ccccn1)C(=O)c1cn(CCN2CCNCC2)nn1 | -60.7
2 | COc1ccc(C(C)NCc2ccc(OC)c(OC)c2OC)cc1F (stereo not drawn) | 67.1
3 | CCc1nc(C2CCCN2C(=O)CCc2cscn2)no1 (stereo not drawn) | 18.2
4 | Cc1ccc2c(c1)C(=O)CC1(CCN(Cc3ccccc3)CC1)O2 | -13.2
5 | CCc1nccn1C1CCCN(C(=O)CCCc2ccccn2)C1 (stereo not drawn) | -6.14
6 | CCOc1ccc(CN2CCN(C(=O)c3cc(C4CC4)[nH]n3)CC2)cc1 | 48.1
7 | CC(C)(C)NC(=O)CNc1ncc(Br)cn1 | 28.8
8 | NC(=O)c1ccc(NC(=O)N2CCN(c3cccs3)CC2)c(F)c1 | 44.3
9 | CN1CCCC(c2cccc(-c3ccccc3F)n2)C1 (stereo not drawn) | 31.15
10 | CNC(=O)[C@H]1C[C@H]2CN(C(=O)Nc3ccc(F)cc3)C[C@@H]1O2 | 13.4
11 | CC(=O)c1cccc(NC(=O)NCCc2nnc[nH]2)c1 | 66.5
12 | CN(C)C(=O)CN1C(=O)CCC12CCN(Cc1ccsc1)CC2 | 17.4
13 | Cc1cnn(CC2CN(Cc3cccc(OCC(N)=O)c3)CCO2)c1 (stereo not drawn) | -2.4
14 | CCC[C@@H]1CN(c2ncnc3ccsc23)C[C@H]1NS(C)(=O)=O | -3.58
15 | COCC1CN(Cc2ccncc2)Cc2nn(CC3CC3)cc21 (stereo not drawn) | 29.9
16 | c1nc2c(c(NC3CCC3)n1)CCNCC2 | 17.2
17 | COc1ccc(Cl)cc1S(=O)(=O)N(C)CC(=O)Nc1ccon1 | -44.8
18 | Cc1ccnc(NC(=O)c2ccc(Cl)o2)c1 | 32.4
19 | Fc1ccc2[nH]c3c(c2c1)CCN1C(c2ccncc2)N2CCC31CC2 (stereo not drawn) | -62.4
20 | Cc1ccc(CN(CC(=O)NC2CCOCC2)c2ccc(F)cc2)o1 | 67.8
21 | COC(=O)c1cccc(C(=O)NCc2ccc(C)o2)n1 | 39.1
22 | CCOc1ccccc1OC1CCN(C(=O)c2csnn2)CC1 | 15.3
23 | CC(C)CCNC(=O)c1ccc(-n2cnc3ccccc3c2=O)cc1 | 26.8
24 | O=C(c1ccc(Cn2cnnn2)cc1)N1CCC(c2ccncc2)CC1 | -23
25 | CN1C(Cn2cccn2)C[C@@H]2CN(Cc3nccs3)CC[C@@H]21 (stereo partly drawn) | 20.4
26 | CCC(=O)NC1CCCN(C(=O)c2ccc(OCC3CC3)nc2)C1 (stereo not drawn) | 78.8

Row | SMILES | INHIBITION [%]
27 | OC1CCCN(Cc2c(-c3ccco3)[nH]c3ncccc23)C1 (stereo not drawn) | 35.3
28 | CCc1c(C)[nH]c2cc(C3CCN(Cc4ccncc4C)C3)nn2c1=O (stereo not drawn) | 38.8
29 | O=C(NCC1CC2(CO1)CN(Cc1cccs1)C2)C1CCC1 (stereo not drawn) | 27.6
30 | COCCn1cnc2ccc(NC(=O)c3ccccn3)cc2c1=O | 19.4
31 | Cc1ccc(NCc2ccc(C#N)cc2)cc1-n1cnnn1 | 14.3
32 | CS(=O)(=O)N1C[C@@H]2COC[C@H](C(=O)Nc3cnccn3)[C@@H]2C1 | 45.2
33 | COc1ccc(NC(=O)NC(C)Cc2ccco2)cn1 (stereo not drawn) | -41.2
34 | CCc1nc(C)c(CN2CCN(c3ncnc4c(C)csc34)CC2)[nH]1 | 4.35
35 | COC(=O)C1=NOC(Cc2cc(OC)c3c(c2)OCO3)C1 (stereo not drawn) | 10.7
36 | CNS(=O)(=O)c1ccc(CN2CCN(Cc3ncccc3C)CC2)cc1 | 49.1
37 | CN(C)CCCN(C)c1nccc(N2CCN[C@H]3CS(=O)(=O)C[C@H]32)n1 | 59.3
38 | CCCc1n[nH]c(C2CN(C(=O)c3cccc4cn[nH]c34)CCO2)n1 (stereo not drawn) | -11.9
39 | Cc1ncsc1CNC(=O)N(Cc1ccccc1)CC(C)(C)O | 47.4
40 | c1nc(N2CCCC2Cn2cncn2)c2ccsc2n1 (stereo not drawn) | 33
41 | CCOCC1CN(S(=O)(=O)C2CC2)Cc2ncn(CC3CC3)c21 (stereo not drawn) | 7.53
42 | CN(C)CCNC(=O)c1cc(-c2cnc(N3CCCC3)nc2)cn1C | 63.7
43 | CCc1ccsc1C(=O)N1CCCN(Cc2cscn2)CC1 | -16
44 | Cc1cccnc1NCCNC(=O)[C@H]1CNC[C@@H](C(=O)N2CCCC2)C1 | 18.5
45 | Cc1occc1C(=O)N1CCOCC2(CCN(C3CCOCC3)C2)C1 (stereo not drawn) | 43.9
46 | CCC(=O)N1CCCC(C(=O)c2cnn(-c3ccc(F)cc3)c2N)C1 (stereo not drawn) | 56.3
47 | Cc1cccc(C)c1NC(=O)c1n[nH]c(-n2cnnc2)n1 | 19.6
48 | Cn1cc(CN2CC[C@]3(C[C@H](OCc4ccccn4)CO3)C2)cn1 | 69.6
49 | Cc1cc(F)c(S(=O)(=O)NCCCN2CCC(O)CC2)cc1F | -1.53
50 | CS(=O)(=O)N1CCC(c2cnc(-c3cn[nH]c3)cn2)CC1 | 28.9
51 | CC(C)c1cc(C(=O)NCCc2nc(-c3ccncc3)n[nH]2)[nH]n1 | 5.7
52 | COc1cccc(C2CCCN2Cc2nnnn2C2CC2)c1 (stereo not drawn) | 51.6

Row | SMILES | INHIBITION [%]
53 | O=C(CC1COCCN1)N1CCCN(C2Cc3ccccc3C2)CC1 (stereo not drawn) | -22.1
54 | O=C(N[C@@H]1CC[C@@H](n2ccnc2)[C@@H]1O)c1cc2c(s1)CCC2 | 9.93
55 | Cc1cc(NCCc2nc(C)cs2)nc(-c2cccnc2)n1 | -25.1
56 | CC(C)c1nccn1-c1nccnc1C1CCCN1Cc1ccccc1 (stereo not drawn) | 28.5
57 | CN(C)CC1CN(C(=O)CCc2ccccc2)Cc2nccn2C1 (stereo not drawn) | -41.8
58 | CCn1cnnc1C1CCN(C(=O)c2cc(OC)ccc2OC)CC1 | 23.7
59 | CCn1nc(C)c(CCNC(=O)C2CCCN(CC(N)=O)C2)c1C (stereo not drawn) | 18.8
60 | O=C(CCC1CCCO1)NCCc1ccccn1 (stereo not drawn) | 18.3
61 | Fc1ccccc1Sc1ccccc1CNC1=NCCN1 | 75.7
62 | Cc1noc(CN(Cc2cccc(C#N)c2)Cc2cccs2)n1 | 1.98
63 | CCc1nn(-c2cc(Oc3cc(C)ccc3C)nc(C)n2)c(N)c1C#N | 64.9
64 | Cn1cc(CN2CCCN(C(=O)c3ccc4ccccc4n3)CC2)cn1 | 52.35
65 | CC(C)Cc1noc(CN(C)c2ncccn2)n1 | -33.3
66 | CC(Nc1c(F)cc(C#N)cc1F)c1cccc(S(N)(=O)=O)c1 (stereo not drawn) | -68.1
67 | CCc1ccc(CN2CC[C@H]3[C@H]2CC(=O)N3Cc2cccc(C)n2)o1 | 30.9
68 | CNC(=O)CC1CC2(CCNCC2)c2cc(F)ccc21 (stereo not drawn) | 44.8
69 | Cc1cnn(CC2CCCCN2CCCS(=O)(=O)N(C)C)c1 (stereo not drawn) | 13.3
70 | CN(C(=O)Cn1nc(-c2ccc(Br)cc2)ccc1=O)C1CCS(=O)(=O)C1 (stereo not drawn) | -29.2
71 | O=C(C1CCC1)N1C[C@@H](c2ccsc2)[C@@H]2CN(C3CCCCC3)CC[C@@H]21 | 32.3
72 | CCn1c(C2CCCN2Cc2noc(C(C)(C)C)n2)nc2ccccc21 (stereo not drawn) | -12.1
73 | COc1ccccc1N1CCN(Cc2cnc3c(c2)c(C)nn3C)CC1 | 32.3
74 | O=C(NS(=O)(=O)c1cnn(-c2ccccc2F)c1)c1ccoc1 | -17.4
75 | O=C1COC2(CCN(Cc3ccoc3)CC2)CN1CCn1cccn1 | 0.804
76 | O=C(C1CC1)N1CCc2ccccc2C12CCNCC2 | 55.4
77 | CCN1CC2(CCC1=O)CCN(C(=O)C(O)c1cccc(Cl)c1)CC2 (stereo not drawn) | 71.1
78 | CCn1c(C(=O)N2CCCN(CC(N)=O)CC2)cc2ccccc21 | -27.8

Row | SMILES | INHIBITION [%]
79 | CCc1nccn1C1CCCN(C(=O)c2cnn(C)c2C2CC2)C1 (stereo not drawn) | 44.8
80 | CN1CC(C(=O)NCCc2ccc3c(c2)OCO3)CC1=O (stereo not drawn) | 20
81 | CC(C)n1c(=O)c2ccccc2n(CCCN(C)C)c1=O | 28.7
82 | CCCN1CCCN(C(=O)C(CC)N2CCCC2=O)CC1 (stereo not drawn) | -3.99
83 | O=C(c1ccc(S(=O)(=O)NCC(F)F)cc1)N1C[C@H]2CNC[C@H]2C1 | 69.3
84 | O=C(c1ccc(O)cn1)N1CCOC(Cc2cccc(C(F)(F)F)c2)C1 (stereo not drawn) | -9.29
85 | Cc1ccc(OC(C)CNC(=O)c2c[nH]nn2)cc1 (stereo not drawn) | 0.0944
86 | CCOc1ccc(C(=O)NCc2ccnc(N3CCCC3)c2)cn1 | 70.5
87 | Cn1[nH]c(CNc2cccc(Cl)c2)nc1=O | -0.473
88 | COc1ccc2c(C)c(C(=O)NCCCc3csc(N)n3)oc2c1 | 43.6
89 | CCc1[nH]c2c(CNc3nc(C)cc(NC)n3)cc(C)cc2c1C | 85.1
90 | CN(C)S(=O)(=O)N1C[C@H](Oc2cccnc2)[C@H]2OCCC[C@H]21 | 14.2
91 | Cc1ccc(F)cc1-n1c(CN(C)S(C)(=O)=O)n[nH]c1=O | 49.4
92 | Cn1cc(Cl)cc1C(=O)N1CCCN(Cc2nccn2C)CC1 | 0.16
93 | CC(=O)NCC(=O)N1CCC2(COCc3c(C)nc(N(C)C)nc32)C1 (stereo not drawn) | -13.2
94 | CC(=O)N1CCCC1c1nc(N(C)C)ncc1-c1ccccc1 (stereo not drawn) | 1.62
95 | CC(C)(C)n1cc(C(=O)N2CCN(Cc3ccco3)CC2)cn1 | 6.15
96 | CC(C)c1nc2n(n1)CC(Nc1ncnc3ccccc13)CC2 (stereo not drawn) | 80.5
97 | O=C(CC1CC1)N1CCCC2(CCC(=O)N2CC2CC2)CC1 (stereo not drawn) | 6.27
98 | CC(=O)N[C@@H]1CN(C(=O)CC2CCOCC2)C[C@H]1O | -5.8
99 | CN(C)S(=O)(=O)c1csc(C(=O)N2CCC(C(N)=O)CC2)c1 | 60.1
100 | COc1cccc(C(=O)N2CCN(Cc3nc(C(C)C)no3)CC2)c1 | 43.3
101 | COCc1noc(Cn2c(C3CC3)nc3ccccc32)n1 | 39.2
102 | COCCN(Cc1cnn(C)c1)c1nc2c(s1)c(C)nn2C | 45.2
103 | CNC(=O)[C@@H]1C[C@@H](NC(=O)CCCc2cccs2)CN1C1CCOCC1 | 10.4
